The record followed here is PubChem BioAssay AID651658 (Broad Institute, 2012).

SMILES strings stand for the structures. Screen size: about 340,000 compounds; about 5,100 (1.5%) were called active. The entries come from a sample that favours actives as a whole. Values without a mark were called inactive.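 The calls were made as follows: active = mean Tm shift, scaled 0 neutral to 100 positive control, at about 1.3% or above, every replicate too (limit read from the data); inconclusive = no clear call, values can overlap the other calls; inactive = the rest.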

Fibroblast growth factor 22 (Homo sapiens), sequence (Q9HCT0 whole entry, looked up): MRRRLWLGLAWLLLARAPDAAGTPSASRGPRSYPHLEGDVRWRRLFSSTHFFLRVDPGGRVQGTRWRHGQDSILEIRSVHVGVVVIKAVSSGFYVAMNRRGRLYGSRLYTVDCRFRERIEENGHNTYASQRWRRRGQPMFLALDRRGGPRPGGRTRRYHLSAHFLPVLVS

This experiment concerns the target Fibroblast growth factor 22 (Homo sapiens) (UniProt Q9HCT0). Put plainly: FGF22 ligand-induced thermal stabilization – biophysical, thermal shift, single point, FGF22 synaptogenesis inhibitor project, primary screen (AID 651658). The settings on record: recombinant FGF22 thermal shift, SYPRO orange fluorescence; at 9.99 µM; active compounds read high; percent of sucrose octasulfate shift, DMSO zero.
As for `Cc1ccc(NC(=O)C(=O)NCC2CCN(C(=O)c3cccc([N+](=O)[O-])c3)CC2)cc1`, the activity (Tm shift, normalised) is 0.238%.

Turning to `NS(=O)(=O)c1cccc(NC(=O)COC(=O)c2cc([N+](=O)[O-])ccc2N2CCCC2)c1`, the activity (Tm shift, normalised) is 1.34% (active).

With `C[C@@H]1CN([C@H](C)CO)C(=O)c2cc(N(C)C)ccc2O[C@@H](C)CCCCO[C@@H]1CN(C)C(=O)CCCN(C)C`, the activity (Tm shift, normalised) was -0.859%.

As to `CCn1c(C(C)C)n[nH]c1=S`, the activity (Tm shift, normalised) is 43.3% (active).

For `COc1cccc(NC(=O)C/C(C)=N/NC(=O)C2CCCCC2)c1`, the activity (Tm shift, normalised) is -0.252%.

Consider `Fc1ccc(-c2ccc(NCCN3CCOCC3)nn2)cc1`, for which the activity (Tm shift, normalised) was -0.028%.

For the compound `CO[C@@H](CN(C)S(=O)(=O)c1ccccc1)[C@@H](C)CN(Cc1ccccc1Cl)[C@H](C)CO`, the activity (Tm shift, normalised) is 0.183%.

In the case of `C=CCn1cc(-c2cccc(C(F)(F)F)c2)cc(C#N)c1=O`, the activity (Tm shift, normalised) was 42.9% (active).

Consider `COc1cc(C=NNC(=O)c2cccnc2)ccc1OC(=O)c1ccccc1F`, for which the activity (Tm shift, normalised) was -0.02%.

With `O=C1/C(=C/c2ccc3c(c2)OCO3)CCC/C1=C\c1ccc2c(c1)OCO2`, the activity (Tm shift, normalised) was 26.1% (active).

On to `CC1CCCN(CC(O)COc2ccc3c(c2)OCO3)C1` (stereo unspecified), for which the activity (Tm shift, normalised) was 0.154%.

As for `O=C(Nc1ccccc1Cl)NC1(C(=O)N2CCOCC2)CCCCC1`, the activity (Tm shift, normalised) was -0.339%.

Consider `CCCC#Cc1ccc2c(c1)O[C@@H](CN(C)C(=O)c1cccnc1)[C@H](C)CN([C@H](C)CO)S2(=O)=O`, for which the activity (Tm shift, normalised) was -0.014%.

With `O=C(COC(=O)c1ncc(Cl)c(Cl)c1Cl)NC1CCS(=O)(=O)C1` (stereo unspecified), the activity (Tm shift, normalised) is 0.023%.

Regarding `CC1(Cc2cccc(C#N)c2)C(=O)Nc2ccc(-c3cccc(C(F)(F)F)c3)cc21` (stereo unspecified), the activity (Tm shift, normalised) is 0.505%.

In the case of `CO[C@H](CN(C)C(=O)c1cnccn1)[C@@H](C)CN([C@@H](C)CO)S(=O)(=O)c1ccc(C)cc1`, the activity (Tm shift, normalised) is 0.044%.

With `CN1CCCc2nc(-c3ccccc3)ccc21`, the activity (Tm shift, normalised) is 42.2%.

Take `COc1ccccc1C#Cc1cnc2c(c1)C(=O)N([C@H](C)CO)C[C@H](C)[C@H](CN(C)S(=O)(=O)c1cn(C)cn1)O2`: the activity (Tm shift, normalised) was 0.666%.

As for `CCCCN(C(=O)c1nn(C)c(=O)c2ccccc12)c1c(N)n(CCC)c(=O)[nH]c1=O`, the activity (Tm shift, normalised) is 0.011%.

Consider `CS(=O)(=O)N1CCN(C(=O)CSc2ccccc2)CC1`, for which the activity (Tm shift, normalised) was -0.196%.

On to `C[C@H](CO)N1C[C@H](C)[C@@H](CN(C)Cc2ccc(C(=O)O)cc2)Oc2ccc(NC(=O)Cn3cnnn3)cc2CC1=O`, for which the activity (Tm shift, normalised) was -0.125%.
